ALR H2O2 inh: inhibitors of human ALR sulfhydryl oxidase, primary screen, biochemical, H2O2 detection, HRP-luminol luminescence, single point; purified ALR, DTT oxidation; inhibition, % (no concentration beside the values); AID 485317, 2010; hit rate 3.8% among 290,000;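 active = mean replicate inhibition above about 79%, with every replicate also reaching it, limit read from the data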
PDI turbidity: inhibitors of human PDI, primary screen, biochemical, turbidity, single point, plate reader; inhibition, % at 10 µM; PDI insulin aggregation turbidity, A650, 90 min; hit rate 0.052% among 350,000; Protein disulfide-isomerase (Homo sapiens), P07237;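 active = mean inhibition across replicates of 30% or more, whatever share of single replicates reach that level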
Target sequence (P07237 whole entry, looked up): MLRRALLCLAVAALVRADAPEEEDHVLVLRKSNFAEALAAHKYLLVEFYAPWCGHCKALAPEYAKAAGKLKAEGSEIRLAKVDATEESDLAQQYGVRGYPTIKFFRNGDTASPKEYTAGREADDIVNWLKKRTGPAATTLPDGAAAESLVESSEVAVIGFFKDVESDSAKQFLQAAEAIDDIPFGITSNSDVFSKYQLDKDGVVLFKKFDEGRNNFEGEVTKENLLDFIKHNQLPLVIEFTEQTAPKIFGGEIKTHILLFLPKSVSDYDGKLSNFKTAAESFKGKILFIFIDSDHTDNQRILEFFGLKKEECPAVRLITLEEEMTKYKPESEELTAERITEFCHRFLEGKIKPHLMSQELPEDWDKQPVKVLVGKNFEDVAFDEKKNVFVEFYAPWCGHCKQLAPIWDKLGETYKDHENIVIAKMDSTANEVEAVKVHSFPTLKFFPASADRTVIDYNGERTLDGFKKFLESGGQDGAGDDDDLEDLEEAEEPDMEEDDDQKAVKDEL
ARNT-TACC3 inh: disruptors of ARNT/TACC3 protein interaction, primary screen, biochemical, AlphaScreen, single concentration | AlphaScreen His-ARNT PAS-B/GST-TACC3 binding, luminescence; TACC3 fragment carries E629A point mutation | inhibition, % at 9.99 µM | hit rate 0.66% among 390,000 | AID 623870, 2012;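 active = mean inhibition of replicates at least 50% and at least half of replicates each reaching 50%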;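 also: 0% = complete ARNT plus TACC3 wells and 100% = ARNT alone without TACC3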
CendR NRP1 mod: modulators of CendR peptide binding to NRP-1, primary screen, biochemical, fluorescence polarization, uHTS | inhibition, % at 25 µM | FAM-RPARPAR peptide binding to NRP-1 | hit rate 0.85% among 360,000 | Neuropilin-1 (Homo sapiens), O14786;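 active = inhibition or corrected inhibition above about 18%, plus a signal ratio from 0.5 to 1.5, limit read from the data, passing the limit was not always enough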
PglD inh: C. jejuni PglD acetyltransferase inhibitors, primary screen, biochemical, DTNB colorimetric, single point; UDP-N-acetylbacillosamine N-acetyltransferase PglD (Campylobacter jejuni); purified PglD enzyme, DTNB colorimetric CoA detection; inhibition, % at 12.5 µM; hit rate 0.098% among 360,000; in the data active = inhibition above about 16%, passing the limit was not always enough
ERp5 inh: inhibitors of ERp5-driven insulin aggregation, primary screen, biochemical, turbidity, absorbance 650 nm, single point | Protein disulfide-isomerase A6 (Homo sapiens), Q15084 | 90 min | inhibition, % at 9.99 µM | hit rate 0.05% among 350,000;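 active = mean replicate inhibition above about 25%, with every replicate also reaching it, limit read from the data, passing the limit was not always enough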
* = called active by the depositor; ? = inconclusive; . = not tested or not shown. Only a selection was taken, and hits are over-represented in it overall.

SMILES	ALR H2O2 inh	PDI turbidity	ARNT-TACC3 inh	CendR NRP1 mod	PglD inh	ERp5 inh
C[C@@H]1CCCCO[C@@H](CN(C)Cc2ccccc2)[C@@H](C)CN([C@@H](C)CO)C(=O)c2cc(NC(=O)Nc3ccccc3)ccc2O1	.	.	9.2	.	0.5	3.2
Cn1c(SCC(=O)Nc2ccc(N3CCOCC3)cc2)nnc1C1CC1	?	3.1	.	6.1	.	1.1
COC(=O)c1ccc(OC(=O)CS(=O)c2ccccc2[N+](=O)[O-])cc1 (stereo unspecified)	-57.9	4.2	14.1	9.7	.	-6.9
O=C1c2ccc(Oc3cccc([N+](=O)[O-])c3)cc2C(=O)N1c1ccccn1	-14.6	-1.8	.	-1.5	.	-0.9
O=C(c1ccc2c(c1)OCO2)N1C[C@H]2[C@@H](c3ccccc31)[C@H](CO)N2Cc1cccnc1	.	.	-7.9	.	-0.3	-0.4
C[C@@H]1CCCCO[C@@H](CN(C)S(C)(=O)=O)[C@H](C)CN([C@@H](C)CO)C(=O)c2cc(NC(=O)c3ccccc3)ccc2O1	.	.	-2.8	.	-3.2	0.6
c1cc(C2CCCCC2)ccc1Oc1nc(N2CCOCC2)nc(N2CCOCC2)n1	-1.8	-0.9	-1.2	-5.8	-3.7	.
COC(=O)CSc1ccc(C#N)c(SCC(=O)OC)c1	98.9*	12.5	0.2	9.5	.	.
COc1ccc(S(=O)(=O)Nc2ccc3c(c2)C(=O)N([C@H](C)CO)C[C@H](C)[C@@H](CN(C)C(=O)NC(C)C)OCCCC[C@H](C)O3)cc1	.	.	-1.4	.	0.6	1.8
C[C@H](CO)N1C[C@H](C)[C@@H](CN(C)Cc2ccccc2)Oc2ccc(NC(=O)C3CCCCC3)cc2CC1=O	.	.	-8.3	.	0.1	8.0
Cc1ccc(-c2nc(CS(=O)CC(=O)NCCN3CCCCCC3)c(C)o2)cc1 (stereo unspecified)	98.5*	-3.4	5.1	0.4	-2.0	-2.6
Cc1noc(C)c1CCC(=O)NC1CCCN(Cc2ccc(CC(C)C)cc2)C1 (stereo unspecified)	-1.8	-4.0	-4.0	-5.4	-5.4	-1.7
O=C(NCc1ccccc1Cl)c1cccc(NC(=O)c2ccccc2)c1	-6.3	3.7	-24.2	18.3*	-5.6	.
Cc1cccc(NC(=S)NNC(=O)c2csc(C)c2)c1	84.6*	4.0	20.6	-0.7	.	-3.7
COc1c(O)ccc(/C=C(\C#N)c2nc3ccccc3[nH]2)c1[N+](=O)[O-]	87.2*	6.9	10.7	-19.2	-6.6	3.4
Cc1ccc2nc(N3C(=O)C(O)=C(C(=O)c4ccco4)C3c3ccc(C)o3)sc2c1 (stereo unspecified)	88.5*	9.3	5.5	-76.5	-0.3	0.5
C[C@@H]1CCCCO[C@H](CN(C)C(=O)Nc2ccc3c(c2)OCO3)[C@H](C)CN([C@@H](C)CO)C(=O)c2cc(NS(C)(=O)=O)ccc2O1	.	.	2.9	.	4.0	4.2
CO[C@H]1CN(C)C(=O)c2cc(NC(=O)c3cccc(F)c3)ccc2OC[C@H](C)N(CC2CC2)C[C@H]1C	.	.	-3.0	.	3.3	-7.7
COc1cccc(-c2nc(CS(=O)CC(=O)NC3CC3)c(C)o2)c1 (stereo unspecified)	99.1*	.	.	3.4	-6.9	8.9
O=C(O)CN1C(=O)/C(=C\c2cc(Br)ccc2OCc2ccccc2F)SC1=S	17.9	5.6	-5.0	-88.1	6.7	-2.5
C[C@@H]1CN([C@H](C)CO)S(=O)(=O)c2ccc(-c3ccncc3)cc2O[C@H]1CN(C)S(C)(=O)=O	.	.	0.4	.	5.2	10.0
CN(CC(=O)Nc1ccc(N2CCOCC2)cc1)C(=O)COc1ccccc1F	77.8*	-3.0	-0.3	-3.8	-0.6	1.8
Cc1nnc2sc(SCc3ccccc3Cl)nn2c1=O	95.7*	0.4	-17.4	5.2	.	3.9
O=C(Nc1ncc([N+](=O)[O-])s1)c1ccccc1Br	97.0*	-2.1	-1.3	-1.8	-0.9	1.9
CCC(=O)NC[C@@H]1[C@@H](c2ccccc2)[C@H](CO)N1C(=O)C1CCC1	.	.	0.6	.	-3.5	-3.2
SMILES	ALR H2O2 inh	PDI turbidity	ARNT-TACC3 inh	CendR NRP1 mod	PglD inh	ERp5 inh
C[C@@H]1CN([C@H](C)CO)C(=O)Cc2cc(NC(=O)Cn3cnnn3)ccc2O[C@H]1CN(C)C(=O)NC1CCCCC1	.	.	-2.5	.	-1.6	-1.2
O=[N+]([O-])c1cccc(-c2n[nH]c(=S)n2-c2ccc(Br)cc2)c1	94.8*	6.2	.	4.7	.	-2.1
COc1cc(/C=C2\NC(=S)N(C)C2=O)ccc1O	98.9*	10.3	5.2	-83.5	.	2.4
O=C([C@@H]1[C@@H](CO)[C@@H]2Cn3c(ccc(C4=CCCCC4)c3=O)[C@@H]2N1Cc1nccs1)N1CCOCC1	.	.	2.7	.	0.4	-1.2
Cc1nn2c(-c3ccc(S(=O)(=O)N4CCN(CCO)CC4)o3)nnc2c2ccccc12	0.9	8.6	43.3	7.4	-1.6	1.2
O=C(N[C@H]1C=C[C@H](CC(=O)N2CCN(c3ccccc3)CC2)O[C@@H]1CO)c1ccccc1	.	.	-8.6	.	-0.2	-2.1
O=C(CN1CCN(c2ccccc2)CC1)Nc1ccncc1	99.1*	4.9	9.0	13.0	-0.1	-1.7
COc1ccc(-n2nc3c(N)n[nH]c3cc2=O)cc1	?	-17.2	.	28.6*	-2.7	0.0
COCC(=O)Nc1ccc2c(c1)C(=O)N(C)C[C@H](OC)[C@H](C)CN(Cc1ccccc1F)[C@H](C)CO2	.	.	-7.5	.	0.5	6.7
Cc1ncc(CO)c(/C=N/Nc2ccc(C(F)(F)F)cn2)c1O	5.5	9.2	71.7*	4.4	-0.4	1.9
Cn1c(=O)c(-c2cccc(Cl)c2)c(O)c2ccccc21	-1.2	1.2	-1.7	-4.7	2.3	.
Cc1oc(-c2ccc(Cl)cc2)nc1CN1CCC(C(=O)NCc2ccco2)CC1	-7.0	-6.6	-4.2	-12.9	-0.8	.
COc1ccc(C2=NN(c3nc(-c4ccc(CNC(C)=O)cc4)cs3)C(c3ccco3)C2)cc1 (stereo unspecified)	99.0*	-16.4	10.4	-50.9	-3.6	3.4
O=S(=O)(c1ccc(NC(=S)N2CCOCC2)cc1)N1CCCCC1	.	-4.1	.	2.4	4.0	0.0
COc1c(OC)c2[nH]c(=O)cc3c4ccccc4n(c1=O)c23	-4.3	.	35.7	5.4	-5.0	3.5
COc1cc(NS(=O)(=O)c2ccc(Nc3nc(-c4ccccn4)cs3)cc2)nc(OC)n1	28.3	-3.3	56.2*	-11.0	.	4.4
C[C@@H]1CN([C@@H](C)CO)C(=O)Cc2cc(NS(=O)(=O)c3cn(C)cn3)ccc2O[C@@H]1CN(C)C(=O)NC1CCCCC1	.	.	0.2	.	-4.1	.
CC(=O)Nc1ccc(S[C@@H](CCN2CC[C@H](O)CCC2=O)c2ccccc2)cc1	98.7*	-6.7	1.8	8.9	-2.6	1.4
Oc1ccc(N=Cc2cc(Br)c(N3CCOCC3)o2)cc1	86.5*	1.3	2.7	-32.0	.	-8.3
Cc1ccc(S(=O)(=O)Nc2ccc(N(C)C)cc2)cc1	98.9*	-5.7	8.4	-6.8	.	-2.6
COc1ccc(/C=N/NC(=O)c2ccc(Cn3cc([N+](=O)[O-])cn3)o2)cc1O	66.3	-0.4	-7.1	4.3	-8.5	.

High-throughput results as filed in PubChem BioAssay.
